Test results: ChEMBL document CHEMBL1157539, “Thousands of chemical starting points for antimalarial lead identification” (Nature, 2010)

Tested on: Plasmodium falciparum
Assay: GSK_TCMDC: Inhibition of Plasmodium falciparum 3D7 in whole red blood cells, using parasite LDH activity as an index of growth. Test compounds present at 2uM
Format: functional

First: COc1ccc(Nc2ncc3c(-c4cccc(NC(=O)Cc5cccc(O)c5)c4)c[nH]c3n2)cc1OC
Second: Cc1cccc2nc(-c3ccc(-c4cccc(NC(=O)NCc5ccccc5)c4)cc3)[nH]c12
The Inhibition of the first is higher: 100% for the first, 95% for the second.

`CN(Cc1ccc(-c2ccc(C(F)(F)F)cc2)cc1)C(=O)Cn1c(CCc2cccc(F)c2F)cc(=O)c2ccc(OCCCN3CCCCC3)cc21.O=C(O)C(O)C(O)C(=O)O` and `CCN(CC)CCN(Cc1ccc(-c2ccc(C(F)(F)F)cc2)cc1)C(=O)Cn1c(CCc2cc(F)cc(F)c2F)nc(=O)c2ccccc21.O=C(O)C(O)C(O)C(=O)O` are the same in Inhibition: 100% for the first, 100% for the second.

First: CN1CCCC1CCNCc1cccc(-c2cnc(N3CCCC(C)(C)C3)nc2)c1 (configuration not stated)
Second: Cc1ccccc1C1CCN(c2ccc(C(=O)NC3CC3)cn2)CC1.O=C(O)C(F)(F)F
The Inhibition of the first is higher: 98% for the first, 95% for the second.

Compared with `Cc1cc(F)ccc1Oc1nc(Nc2ccc(N3CCOCC3)c(F)c2)nc2c1S(=O)(=O)CCC2.Cl`, `COc1ccc(Nc2nc(N3CCCC3)c3ccccc3n2)cc1.Cl` is higher in Inhibition: 96% for the first, 100% for the second.

First: Cc1c(C)n(C2CCCC2)c2ncnc(OC3CCN(CC(=O)NC4CC4)CC3)c12
Second: COc1ccc2nccc([C@@H](O)CN3CCC(NCc4cc5cc([N+](=O)[O-])ccc5[nH]4)CC3)c2c1.O=C(O)C(=O)O
The Inhibition of the first is lower: 95% for the first, 99% for the second.

First: CNC(=O)c1cnc(Nc2ccc3[nH]c(=O)[nH]c3c2)nc1Nc1cccc(OC(C)C)c1.O=C(O)C(F)(F)F
Second: CCNc1cc(C(=O)N[C@@H](Cc2ccccc2)[C@H](O)CNCc2cc(C#N)ccc2OC)cc(N2CCCC2=O)c1.O=C(O)C(F)(F)F
The Inhibition of the first is higher: 89% for the first, 85% for the second.

Going from `N#Cc1ccc(-c2ccc(C(=O)NCCCCN3CCC(c4nc5ccccc5[nH]4)CC3)cc2)cc1` to `Cc1cc(C2CCN(CCCCNC(=O)c3ccc(-c4ccc(C#N)cc4)cc3)CC2)c(C)cc1OCCO`, the Inhibition rises from 92% to 96%.

Going from `O=C(Cc1ccc(Cl)cc1)NC1CCN(c2ccnc3cc(Cl)ccc23)C1.O=C(O)C(F)(F)F` (configuration not stated) to `O=C(Nc1cccc(CN2CCN(C(=O)c3cccc(Cl)c3)CC2)c1)c1ccco1.O=C(O)C(F)(F)F`, the Inhibition rises from 82% to 96%.

Going from `COc1ccccc1-n1c(-c2ccc3ccccc3c2)csc1=NC(=O)c1ccccc1` to `CN(C)Cc1ccc2cc(NC(=O)c3ccc(-c4ccc(Cl)cc4)cc3)ccc2c1`, the Inhibition falls from 93% to 92%.

Compared with `Cc1ccc(Cl)cc1NC(=O)c1c(-c2ccccc2Cl)noc1C`, `COc1ccc(OC)c(NC(=O)c2c(-c3c(F)cccc3Cl)noc2C)c1` is higher in Inhibition: 88% for the first, 94% for the second.

`CC(CN(C)C)Oc1ccc2nc(-c3cccc(OCc4ccccc4)c3)[nH]c2c1C#N` (configuration not stated) and `Cc1cccc2nc(-c3ccc(-c4ccc(CNCc5cccc(N)c5)cc4)s3)[nH]c12.O=C(O)C(F)(F)F` are the same in Inhibition: 100% for the first, 100% for the second.

Compared with `COc1ccc2nccc(N3CCC(SCCNS(=O)(=O)c4ccc5c(c4)NC(=O)CS5)C3)c2n1.Cl` (configuration not stated), `CS(=O)(=O)NCCCNCc1ccc(-c2ccc(-c3nc4cc(C(F)(F)F)ccc4[nH]3)cc2)cc1.O=C(O)C(F)(F)F` is higher in Inhibition: 99% for the first, 100% for the second.

First: CCN1C(c2ccc(Cl)cc2)C(CNCc2ccccc2O)CC1(C)CO (configuration not stated)
Second: OCC(c1ccccc1)n1c(COc2ccc(Cl)cc2)nc2c(OCCCN3CCCCC3)cccc21 (configuration not stated)
The Inhibition of the first is higher: 99% for the first, 90% for the second.

Compared with `Cc1c(-c2cccc(Br)c2)[nH]c2nc(N)nc(N)c12`, `C=CCC(C)n1ncc2c3c(N)nc(N)nc3ccc21` (configuration not stated) is lower in Inhibition: 100% for the first, 93% for the second.

Going from `CN1CCN(c2ccc(Cl)cc2NC(=O)C2COc3ccccc3O2)CC1` (configuration not stated) to `COc1cc(NC(=O)CCCCCCCN2CCN(C)CC2)c2ncccc2c1`, the Inhibition falls from 99% to 95%.

Going from `FC(F)(F)c1ccc2[nH]c(-c3cccc(-c4cccc(CNCC5CCCO5)c4)c3)nc2c1.O=C(O)C(F)(F)F` (configuration not stated) to `O=C(Nc1ccc(Cn2ncc(N3CCNCC3)c(Cl)c2=O)cc1)Nc1ccc(-c2ccccc2)cc1.O=C(O)C(F)(F)F`, the Inhibition falls from 100% to 98%.

Going from `O=[N+]([O-])c1ccc2nccnc2c1` to `O=C(Nc1ccc(F)cc1)c1nc2ccccc2nc1Cl`, the Inhibition falls from 97% to 80%.

Compared with `COc1ccc(CN2CCC2=O)c(OC)c1`, `Cc1cc(N2CCCCC2)nc2ccc(NC(=O)c3cncc(Br)c3)cc12` is higher in Inhibition: 98% for the first, 100% for the second.

For `Cl.Fc1cccc(COc2ccc(Nc3ncnc4ccc(-c5nnc(C(F)(F)F)o5)cc34)cc2Cl)c1`, the Inhibition was 100%.
